PLK1 inh: human PLK1 kinase inhibitors, primary screen, biochemical, TR-FRET. recombinant PLK1 kinase, TR-FRET peptide phosphorylation. inhibition, % at 10 µM. actives 0.53% (n = 97,000). AID 619, 2007;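 active = inhibition of 50% or more in the single-concentration screen; inactive = inhibition below 50%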;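 note: 0% = DMSO max control and 100% = H-89 dihydrochloride min control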
Target sequence (P53350 whole entry, looked up): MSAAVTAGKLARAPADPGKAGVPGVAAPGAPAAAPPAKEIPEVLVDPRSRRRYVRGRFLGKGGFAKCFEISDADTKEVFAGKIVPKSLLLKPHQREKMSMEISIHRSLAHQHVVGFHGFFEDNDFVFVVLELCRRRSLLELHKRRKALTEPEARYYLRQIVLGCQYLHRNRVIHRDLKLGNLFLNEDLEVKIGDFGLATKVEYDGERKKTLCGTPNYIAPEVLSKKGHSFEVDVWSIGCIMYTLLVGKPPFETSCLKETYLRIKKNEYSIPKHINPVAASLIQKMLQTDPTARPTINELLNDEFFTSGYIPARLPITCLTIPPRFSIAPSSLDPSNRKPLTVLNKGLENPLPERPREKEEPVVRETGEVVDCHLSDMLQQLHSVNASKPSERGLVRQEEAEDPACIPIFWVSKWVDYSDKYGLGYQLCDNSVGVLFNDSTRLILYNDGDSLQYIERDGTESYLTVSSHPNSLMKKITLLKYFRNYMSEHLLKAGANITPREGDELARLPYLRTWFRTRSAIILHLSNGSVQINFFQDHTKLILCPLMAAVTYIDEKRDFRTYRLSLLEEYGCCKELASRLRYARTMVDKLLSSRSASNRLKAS
CYP2C19 act: human CYP2C19 activators, primary screen, biochemical, luminescence. Cytochrome P450 2C19 (Homo sapiens), P33261. recombinant CYP2C19, luciferin-H EGE luminescence; stronger effect = higher value; 0 = fully inhibited enzyme, 1 = untreated enzyme. activation factor at 5 µM. 96,000 tested, under 10 active. AID 1025, 2008;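 active = activation factor of at least 2 at 5 µM in the primary screen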;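 note: 0 = wells with 2.5 mM tranylcypromine and 1 = vehicle-only wells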
CYP2C19 inhib: blockers of cytochrome P450 2C19 activity – biochemical, luminescence, ADME assay, primary screen | CYP2C19 Supersomes, luciferin-H EGE luminescence, 30 min | AID 778, 2007 | inhibition, % at 5 µM | P33261 | actives 21% (n = 96,000);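 active = CYP2C19 inhibition above a set limit at 5 µM in the primary screen, cut at about 50% in these data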;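 note: plate controls were negative control wells for no effect and 2.5 mM tranylcypromine positive control for full effect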
CYP2C9 activ: human CYP2C9 activators, primary screen, biochemical, luminescence; recombinant CYP2C9, luciferin-H conversion; stronger effect = higher value; factor 1 = untreated enzyme, 0 = blocked; activation factor at 5 µM; actives 1.4% (n = 96,000);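 active = activation factor of 2 or more for CYP2C9 at a 5 µM dose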;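 note: 0 = sulfaphenazole-blocked wells and 1 = vehicle-only wells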
Plk1 PBD FP: Plk1 polo box domain binding inhibitors, primary screen, biochemical, fluorescence polarization. inhibition, %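 (tested at about 20 µM)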. actives 0.13% (n = 97,000). Plk1 PBD phosphopeptide binding; in the data active = inhibition above about 34%, passing the limit was not always enough
CYP2C9 inh: blockers of cytochrome P450 2C9 activity – biochemical, luminescence, ADME assay, primary screen; P11712; inhibition, % at 5 µM; actives 20% (n = 96,000); CYP2C9 Supersomes, luciferin-H conversion;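 active = blocking of liver enzyme CYP2C9 beyond about 50% at 5 µM, limit read from the data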
The depositor's hits bear a star; x = not tested or not shown. The list is not random: actives were taken first. Their share in the collection is about 28%.

SMILES | PLK1 inh | CYP2C19 act | CYP2C19 inhib | CYP2C9 activ | Plk1 PBD FP | CYP2C9 inh
CC(C)(C)NC(=O)COC(=O)c1cc(S(=O)(=O)N2CCCCC2)ccc1N1CCOCC1 | -11 | 0.3 | 66* | 0.2 | -3 | 82*
Brc1cccc(-c2nc(-c3ccncc3)no2)c1 | x | 0 | 97* | 0.5 | x | 52*
NC(=O)c1ccc(C(F)(F)F)n(Cc2ccccc2Cl)c1=O | -12 | 0.3 | 69* | 0.7 | -8 | 28
CC(C)(C)NC(=O)CN(C(=O)Cn1nnc(-c2ccccc2F)n1)c1cccc2c1CCCC2 | -24 | 0.4 | 57* | 0.1 | -2 | 88*
O=C(C1CC1)N1CCN=C1SCc1ccc(F)cc1 | -9 | 0.1 | 91* | 0.9 | 0 | 12
CCCc1nc(SCC(=O)N2CCC(Cc3ccccc3)CC2)c2c(=O)n(C)c(=O)n(C)c2n1 | -16 | 0.3 | 66* | 0.1 | 3 | 95*
O=C(NCCN1CCN(c2ccccc2)CC1)c1ccc(NC(=O)C2CCCO2)cc1 (configuration not stated) | 1 | 0.5 | 52* | 1.1 | 19 | -5
CCCCC1CC(C)(C(=O)CSc2nc3ccccc3s2)OC1=O (configuration not stated) | -6 | 1 | 4 | 0.2 | -19 | 78*
Cc1cc(C)n2cc(CSc3nnnn3C)nc2n1 | -1 | 1.1 | -12 | 1.2 | -7 | -22
CC(C(=O)NCc1cccnc1)N1C(=O)c2ccccc2C1=O (configuration not stated) | -6 | x | x | x | -21 | x
Cc1ccc(-c2cn(S(=O)(=O)c3cccc4nsnc34)nc2N)cc1 | 1 | 0.1 | 89* | 0.3 | 20 | 69*
Cc1coc(NC(=O)CSc2nc(-c3ccncc3)cc(C(F)(F)F)c2C#N)n1 | -11 | 0.8 | 20 | 0.6 | 0 | 35
Cc1cc(-n2nc(C)cc2C)nc(NS(=O)(=O)c2ccccc2)n1 | x | 1 | -2 | 0.9 | x | 9
CC(C)NS(=O)(=O)c1ccc(OCC(=O)NCc2ccccc2)cc1 | 2 | 0.6 | 43 | 0.4 | -1 | 61*
N#Cc1ccc(-n2c(-c3ccccc3)nnc2-c2ccccc2)cc1C#N | -14 | x | x | x | -28 | x
Cc1nn(C(=O)c2cc3sccc3[nH]2)c(C)c1C | -14 | 1.1 | -11 | 1.1 | -29 | -6
CCOc1cc(C(=O)N2CCN(c3ccccc3)CC2)cc(OCC)c1OCC | -1 | 0.8 | 16 | 1.2 | -20 | -17
CCOC(=O)c1cnc(C(C)(C)C)[nH]c1=O | -16 | x | x | x | 31 | x
COc1ccccc1C1(CC(=O)N2CCOCC2)CCOC(C(C)C)C1 (configuration not stated) | -6 | 0.6 | 37 | 0.9 | -11 | 10
CCCc1[nH][nH]c(=O)c1C(c1ccc(Br)cc1)C(C#N)C#N (configuration not stated) | 13 | 0.6 | 43 | 0.4 | 20 | 61*
CCOCc1nnc(NC(=O)CSc2ccccc2)s1 | -15 | 0.5 | 49 | 0.5 | -10 | 51*
Cc1nc(NC(=O)c2cc3c(s2)CCCCC3)sc1C(=O)N(C)C | -9 | 0.7 | 34 | 0.4 | 0 | 56*
CCOC(=O)c1cnc2ccc(OCC)cc2c1N1CCN(c2ccccc2)CC1 | -5 | 0.8 | 21 | 0.3 | 1 | 69*
COc1nc(Oc2ccc(=O)[nH]n2)nc(N2CCOCC2)n1 | -15 | 1.1 | -10 | 1.1 | -15 | -11
CCc1ccc(S(=O)(=O)Nc2ccc(-c3nc4cccnc4s3)cc2)s1 | 2 | 1.1 | -14 | 0.7 | 26 | 27
SMILES | PLK1 inh | CYP2C19 act | CYP2C19 inhib | CYP2C9 activ | Plk1 PBD FP | CYP2C9 inh
CCOC(=O)C1(C)NC(c2ccc(OC)cc2OC)C2C(=O)N(c3cccc(OC)c3)C(=O)C21 (configuration not stated) | -10 | 0.2 | 80* | 0.2 | -13 | 83*
CC(C)CC(=O)Nc1ccc(C(=O)COc2ccc(-c3nnco3)cc2)cc1 | 5 | 0.3 | 72* | 0.1 | -10 | 93*
CCOC(=O)CSc1snnc1-c1ccccc1 | -15 | 0.6 | 38 | 0.8 | -17 | 24
COc1ccc(OC)c(-c2cc(C(=O)N3CCN(c4ncccn4)CC3)c3ccccc3n2)c1 | 11 | 0.3 | 65* | 0.1 | 19 | 89*
O=C(c1ccncc1)c1ccc(Br)cc1 | -4 | 0.5 | 45 | 0.4 | 5 | 62*
CCC(C)N1C(=O)/C(=C/c2c(NCCCOC(C)C)nc3c(C)cccn3c2=O)SC1=S (configuration not stated) | -66 | 0.7 | 33 | 0.4 | -65 | 57*
O=C(Nc1cccc2ccccc12)N1CCOCC1 | -3 | 1 | -3 | 1 | -18 | -1
CCn1c(=O)c(C(=O)Nc2nc3ccccc3[nH]2)c(O)c2ccccc21 | -4 | 1 | -1 | 0.9 | -6 | 6
Cc1ccc2nc3sc(-c4nnc(-c5ccccc5[N+](=O)[O-])o4)c(N)c3cc2c1 | -1 | 0.9 | 14 | 1 | -22 | 1
CC(=O)CSc1nnc(-c2ccc(S(=O)(=O)N3CCC(C)CC3)cc2)o1 | -5 | x | x | x | 14 | x
Cc1cccc(NC(=O)c2ccc(N(C)C3CCCCC3)c([N+](=O)[O-])c2)n1 | -16 | 1 | 3 | 0.8 | -40 | 20
Cc1ccc(Cc2c(C)nc3c(C(=O)O)cnn3c2C)cc1 | -14 | x | x | x | -22 | x
COc1ccc(C(c2nnnn2Cc2cccs2)N2CCN(c3ccccc3F)CC2)cc1 (configuration not stated) | -9 | 0.1 | 92* | 0.1 | 7 | 90*
O=C(CSc1cn(CCNC(=O)c2ccc3ccccc3c2)c2ccccc12)NCc1ccco1 | -13 | 0.7 | 26 | 0.9 | -15 | 9
O=C(C1CCCCC1)N1CCC(c2nc3c(nnn3Cc3c(F)cccc3Cl)c(=O)[nH]2)CC1 | -8 | x | x | x | -4 | x
CCCCSc1nc(C)cc(SCC(=O)N/N=C/c2cccc(OC)c2O)n1 | -12 | 0.7 | 33 | 0.4 | -33 | 64*
Cc1nc(CN2CCN(C(=O)NC3(c4ccccc4)CC3)CC2)cs1 | 2 | 1 | 4 | 1.2 | -30 | -18
COC(=O)C1=C(C)OC(N)=C(C#N)C1c1ccccc1F (configuration not stated) | -6 | 0.4 | 64* | 0.8 | 2 | 16
Cc1c(S(=O)(=O)Nc2cccc(Cl)c2)c(=O)n(C)c(=O)n1C | -16 | 0.5 | 51* | 0.8 | -20 | 15
COc1ccc(-c2nnc(SCC(=O)Nc3ccccc3OC)o2)cc1 | -4 | x | x | x | 8 | x
COC(=O)C1CCN(c2nc3ccccc3nc2C(C#N)C(=O)NCCc2ccccc2)CC1 (configuration not stated) | 21 | x | x | x | 17 | x
COc1ccc(CNC(=O)C2CCCN(c3nccc(C)n3)C2)cc1 (configuration not stated) | -11 | x | x | x | 0 | x
Cc1cc(/C=N/n2cnnc2)c(C)n1-c1ccc2c(c1)OCO2 | -1 | 0 | 100* | 0.1 | -14 | 88*
CC(C)Oc1cccc(C(=O)NC(=S)Nc2ccc(Cl)c(C(=O)O)c2)c1 | -3 | 1.1 | -15 | 0.8 | 6 | 22

Screens deposited in PubChem BioAssay by several laboratories.
